PubChem BioAssay (NCI)
Compounds without any hit were thinned out: in the full panel of roughly 83,000, 20% have a hit.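 Growth was measured after 48 h exposure to one concentration of compound in 96-well plates. Values under 10 count as active.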 A number with no mark means an inactive call. Calls of active or inactive are those of the source.

Assays:
Assay in all cases: NCI-60 one-dose screen, 48 h (100 = growth as untreated, 0 = no growth, -100 = all killed)
K-562 leukemia = settings: 10 µM unless noted
MALME-3M melanoma = settings: 10 µM unless noted
MDA-MB-231 breast = settings: 10 µM unless noted
RXF 393 renal = settings: 10 µM unless noted
SF-268 CNS = settings: 10 µM unless noted
SF-295 CNS = settings: 10 µM unless noted
SF-539 CNS = settings: 10 µM unless noted
UACC-257 melanoma = settings: 10 µM unless noted
M14 melanoma = settings: 10 µM unless noted
HT29 colon = settings: 10 µM unless noted
SNB-75 CNS = settings: 10 µM unless noted
SNB-19 CNS = settings: 10 µM unless noted
U251 CNS = settings: 10 µM unless noted
PC-3 prostate = settings: 10 µM unless noted
UACC-62 melanoma = settings: 10 µM unless noted
LOX IMVI melanoma = settings: 10 µM unless noted
SK-MEL-28 melanoma = settings: 10 µM
SK-MEL-2 melanoma = settings: 10 µM unless noted
HCT-15 colon = settings: 10 µM unless noted
SK-MEL-5 melanoma = settings: 10 µM unless noted

| SMILES | growth (K-562 leukemia) | growth (MALME-3M melanoma) | growth (MDA-MB-231 breast) | growth (RXF 393 renal) | growth (SF-268 CNS) | growth (SF-295 CNS) | growth (SF-539 CNS) | growth (UACC-257 melanoma) | growth (M14 melanoma) | growth (HT29 colon) | growth (SNB-75 CNS) | growth (SNB-19 CNS) [%] | growth (U251 CNS) | growth (PC-3 prostate) | growth (UACC-62 melanoma) | growth (LOX IMVI melanoma) | growth (SK-MEL-28 melanoma) | growth (SK-MEL-2 melanoma) | growth (HCT-15 colon) | growth (SK-MEL-5 melanoma) |
| --- | --- | --- | --- | --- | --- | --- | --- | --- | --- | --- | --- | --- | --- | --- | --- | --- | --- | --- | --- | --- |
| O=C(CCc1nnc2sc(-c3ccc(Cl)cc3Cl)nn12)c1nc2ncccc2[nH]1 | 6.32% (active) | -47.6% (active) | -43.5% (active) | -93.1% (active) | 36.9% | -56.8% (active) | -21% (active) | -25.3% (active) | -14.2% (active) | -13% (active) | 35.3% | 26.9 | -74.2% (active) | -38.6% (active) | -36.6% (active) | -88.3% (active) | -9.94% (active) | -11.5% (active) |  |  |
| O=C(Nc1nc2c(s1)CCc1c-2c(Br)n(Cc2ccccc2)c1Br)c1ccccc1 | 56.8% | -16.2% (active) | 36.6% | 36.6% | 60.7% | 62.5% | 18.1% | 64.9% |  | 51.6% | -10.7% (active) | 65.7 | 57.3% | 67.3% | 62.4% | 68.5% | 66% | 89.4% | 81.6% | 41% |
| COc1cccc(/C=C/C(=O)c2c(C)nc3ccccc3c2/C=C/c2ccccc2)c1OC | 9.13% (active) | 69.1% | 20.9% | 15.4% | 38.8% | 46.5% | 58.8% | 46.1% |  | 2.64% (active) | 9.19% (active) | 36.3 | 24% | 43.3% | 28.5% | -59.4% (active) | 44.8% | 32.3% | 5.81% (active) | 32.3% |
| CN(C)CCNc1cc(-c2ccccc2)nc2ccccc12 | 0.508% (active) | -77.3% (active) | -33.7% (active) | -91.1% (active) | -53.3% (active) | -71.5% (active) | -74.4% (active) | -74.5% (active) | -20.4% (active) | -42.2% (active) | -69.3% (active) | 54.2 | -69% (active) | -38.5% (active) | -75.9% (active) | -84% (active) | -90.7% (active) | -45.2% (active) |  | -74.3% (active) |
| COc1cc(C2CC(c3ccc(Nc4nc(NCCO)nc(N5CCOCC5)n4)cc3)=NN2c2cc(Cl)cc(Cl)c2)cc(OC)c1OC (stereo not given) | 21.9% | 77.6% | 49.2% | 5.08% (active) | 49.4% | 50.1% | 41.4% | 80.2% |  | 33.6% | 28.2% | 72.6 | 47.7% | 34.1% | 48.6% | 30.9% | 72.8% | 94.7% | 31.5% | 60.1% |
| C1=CC2(C=C1)OC21CCC2(C=CC3(C2)OC3C2CCCCC2)CC1 (stereo not given) | 113% | 108% | 108% | 119% | 104% | 106% | 101% | 108% |  | 110% | 94.2% | 104 | 99.5% | 101% | 99.7% | 92.5% | 105% | 104% | 101% | 106% |
| O=c1oc2ccc(-c3ccc(F)cc3F)cc2c(=O)n1-c1cccc(C(F)(F)F)c1 | 10.9% | -24% (active) | -16% (active) | -8.07% (active) | 12.7% | -0.824% (active) | 9.91% (active) | -14.2% (active) |  | 31.3% | -7.33% (active) | 14.4 | 4.94% (active) | 3.58% (active) | 7.26% (active) | 25.7% | 25% | -15.9% (active) | 13% | -76.4% (active) |
| CCOc1cccc(/C=N/NC(=O)C(=O)Nc2cccc(C(F)(F)F)c2)c1O | 21.7% | 56.7% | 31.7% | 37.6% | 35.4% | 10% | 11.7% | 5.14% (active) |  | 41.3% | 68.1% | 41.3 | 22.9% | 44.5% | 2.68% (active) |  | 44.6% | 36.9% | 22.3% | -25.5% (active) |
| COc1cc(CNC(=O)c2ccsc2Nc2ccnc(C(F)(F)F)c2)ccc1O | 96.6% | 64.4% | 102% | 106% | 94.1% | 104% | 102% | 107% |  | 97.8% | 101% | 96 | 95.4% | 88.1% | 102% | 91.7% | 118% | 103% | 99.1% | 98.2% |
| C[n+]1c2ccccc2nc2ccc(NCCO)cc21 | 68.2% | 101% | 77.2% | 83.2% | 63.7% | 98.5% | 90.8% | 99.2% |  | 8.37% (active) | 98.8% | 78.3 | 80.5% | 50.7% | 84.1% | 90.6% | 110% | 102% | 93.8% | 98% |
| CC1=C(CC(=O)c2cccc([N+](=O)[O-])c2)C(=O)c2ccccc2C1=O | -4.57% (active) | -87.5% (active) | -17.7% (active) | -26% (active) | -33.4% (active) | -58.2% (active) | -22.1% (active) | -13.7% (active) |  | 106% | -84.6% (active) | 13 | -81% (active) | 42.8% | -50.8% (active) | -51.9% (active) | -89.9% (active) | -36.2% (active) | 19.5% | 4.78% (active) |
| COc1ccc(Cn2c(Br)c3c(c2Br)-c2nc(N)sc2CC3)cc1 | 4.07% (active) | 21.9% | 37% | 16.3% | 45.2% | 70.3% | 39.9% | 70.4% | 13.9% | 16.8% | 38.2% |  | 36.5% | 56.6% | 27.5% |  | 46.1% | 22% |  | 15.1% |
| Cc1ccc2nc(NC(=O)CSC(=S)N3CCN(c4ccccc4)CC3)sc2c1 | 95.7% | 105% | 101% | 108% | 101% | 104% | 104% | 108% | 97.8% | 96.6% | 97.1% | 96.9 | 86.3% | 95.5% |  | -65% (active) | 107% | 96.1% |  | 95.4% |
| COc1ccccc1CNC(=O)C1c2ccccc2C(=O)N(CC(C)C)C1c1cccs1 (stereo not given) | 16.4% | 46.4% | 19.6% | -2.16% (active) | 65.7% | -33.5% (active) | 63.4% | 96.2% |  | 11.9% | 67.5% | 90.6 | 49.7% | 47.8% | 46.4% |  | 58.1% | 87.2% | 30.8% | 52.2% |
| NCCOc1ccccc1/C=C1\c2ccccc2-c2ccc([N+](=O)[O-])cc21 | -44.9% (active) | 26% | 17.9% | 1.55% (active) | 18.1% | 6.73% (active) | 8.01% (active) | 63.9% |  | -59.7% (active) | -5.59% (active) | 10.6 | -74.1% (active) | 36.8% | 20.7% | -93.8% (active) | 48% | 78.3% | -52.7% (active) | 30.1% |
| COc1ccccc1C1=C(Br)C(=O)c2nc(C)ccc2C1=O | 65% | 62.4% | 96.6% | 102% | 97.5% | 98.6% | 105% | 99.6% |  | 101% | 94.4% | 101 | 102% | 101% | 88.9% | 97.1% | 104% | 97.2% | 96.7% | 100% |
| NCCNc1nc2ccc(F)cc2c2c(=O)c3cc(F)ccc3sc12 | -44.2% (active) | 99% | 6.98% (active) | 52.3% | 48.9% | 82.3% | 73.6% | 79.4% | 15.7% | -39.5% (active) | 39.9% |  | 24.1% | 45% | 84.2% | -90.8% (active) | 91% | 91.5% |  |  |
